According to PubChem BioAssay AID1159580 (chemical genetic matrix, 2015):
About 2,000 (36%) of roughly 5,500 compounds were called active. Another 18% or so got no clear call; they are omitted. No stated cut-off is given here; in the data, active means normalized growth mostly below about 0.91 (no sharp cut-off); inconclusive means no clear call, values can overlap the other calls; inactive means mostly above about 0.92. Some of the results follow.

Test: chemical genetic growth profiling, strain panel (AID 1159580);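 further: tested at 20 µM; growth read once vehicle control cultures reached saturation at 30 °C; 1 = growth at the plate median or of vehicle wells; lower values mean less growth of the strain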
Settings: S. cerevisiae deletion strains, growth OD

Measured: normalized growth

Cc1cc(C(=O)N(c2ccccc2)C(C)C2CC2)c(Cl)cc1Cl (stereo unspecified)
active: locus YHR030C, strain SLT2, active compounds read low 0.8 | locus YLR113W, strain HOG1, active compounds read low 0.808 | locus YPL256C, strain CLN2, active compounds read low 0.848
inactive: locus YAR019C, strain CDC15, active compounds read low 0.987 | locus YBL105C, strain PKC1, active compounds read low 0.984 | locus YBR135W, strain CKS1, active compounds read low 0.984 | locus YBR136W, strain MEC1, active compounds read low 0.987 | locus YBR160W, strain CDC28, active compounds read low 0.991 | locus YDL017W, strain CDC7, active compounds read low 0.978 | locus YDL028C, strain MPS1, active compounds read low 0.982 | locus YDL101C, strain DUN1, active compounds read low 0.98 | locus YDL108W, strain KIN28, active compounds read low 0.978 | locus YDL132W, strain cdc53, active compounds read low 0.973 | locus YDL214C, strain PRR2, active compounds read low 0.955 | locus YDR052C, strain DBF4, active compounds read low 0.985 | locus YDR054C, strain cdc34, active compounds read low 0.966 | locus YDR226W, strain ADK1, active compounds read low 0.971 | locus YDR477W, strain SNF1, active compounds read low 0.942 | locus YER123W, strain YCK3, active compounds read low 0.943 | locus YER133W, strain GLC7, active compounds read low 0.938 | locus YFL009W, strain cdc4, active compounds read low 0.973 | locus YFL029C, strain CAK1, active compounds read low 0.984 | locus YFR003C, strain YPI1, active compounds read low 0.979 | locus YFR019W, strain FAB1, active compounds read low 0.968 | locus YFR028C, strain CDC14, active compounds read low 0.979 | locus YGR040W, strain KSS1, active compounds read low 0.944 | locus YGR052W, strain FMP48, active compounds read low 0.949 | locus YGR092W, strain DBF2, active compounds read low 0.989 | locus YHR079C, strain IRE1, active compounds read low 0.97 | locus YHR082C, strain KSP1, active compounds read low 0.99 | locus YHR205W, strain SCH9, active compounds read low 0.985 | locus YIL147C, strain SLN1, active compounds read low 0.983 | locus YJL095W, strain BCK1, active compounds read low 0.939 | locus YJL128C, strain PBS2, active compounds read low 0.92 | locus YJL157C, strain FAR1, active compounds read low 0.957 | locus YJR016C, strain ILV3, active compounds read low 0.976 | locus YJR066W, strain TOR1 (second series), active compounds read low 0.921 | locus YJR066W, strain TOR1, active compounds read low 1.03 | locus YKL048C, strain ELM1, active compounds read low 0.966 | locus YKL067W, strain YNK1, active compounds read low 0.955 | locus YKL101W, strain HSL1, active compounds read low 0.953 | locus YKL193C, strain SDS22, active compounds read low 0.977 | locus YKL203C, strain TOR2, active compounds read low 1.01 | locus YLR133W, strain CKI1, active compounds read low 0.965 | locus YLR403W, strain SFP1, active compounds read low 0.993 | locus YML070W, strain DAK1, active compounds read low 0.925 | locus YMR001C, strain CDC5, active compounds read low 0.982 | locus YMR205C, strain PFK2 (second series), active compounds read low 0.958 | locus YMR277W, strain FCP1, active compounds read low 0.972 | locus YNL006W, strain LST8, active compounds read low 0.989 | locus YNL020C, strain ARK1, active compounds read low 0.95 | locus YNL161W, strain CBK1, active compounds read low 0.979 | locus YNL183C, strain NPR1, active compounds read low 1.02 | locus YNL207W, strain RIO2, active compounds read low 0.978 | locus YNL222W, strain SSU72, active compounds read low 0.988 | locus YNL307C, strain MCK1 (second series), active compounds read low 0.941 | locus YOL078W, strain AVO1, active compounds read low 0.98 | locus YOL136C, strain PFK27, active compounds read low 0.936 | locus YOR061W, strain CKA2, active compounds read low 0.958 | locus YOR119C, strain RIO1, active compounds read low 1.02 | locus YOR231W, strain MKK1, active compounds read low 0.95 | locus YOR329C, strain SCD5, active compounds read low 0.984 | locus YPL031C, strain PHO85, active compounds read low 0.939 | locus YPL153C, strain RAD53, active compounds read low 0.921 | locus YPL204W, strain HRR25, active compounds read low 0.918 | locus YPL209C, strain IPL1, active compounds read low 0.985 | locus YPR025C, strain CCL1, active compounds read low 0.991 | locus YPR106W, strain ISR1, active compounds read low 0.982 | locus YPR111W, strain DBF20, active compounds read low 0.97 | strain NNK1, active compounds read low 0.976 | strain TSCII, active compounds read low 0.983
